HTT-AS act: Primary qHTS for Identification of Small Molecule Activators of Huntingtin-Antisense Promoter Activity; AID 1508624, 2021; Potency, µM (doses to about 57.5 µM), inactives show top-dose activity change, positive = activation, hits mostly activators; hit rate 0.24% among 48,000; HEK293 HTT-AS promoter firefly luciferase reporter, 24 h; response scale: percent change from vehicle, -100% = no light; further: potency means the concentration at half of the fitted maximal effect; nearly all actives have a fitted effect of over 55% in size
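Quantitative HTS used concentration series of up to 57.5 uM final on HEK293 luciferase reporter cells, 24 h at 37 degrees C. Readout was Dual-Glo firefly luminescence.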
GPR32 ag: qHTS for Agonists of Human Resolvin D1 Receptor DRV1; Probable G-protein coupled receptor 32 (Homo sapiens), O75388; CHO-K1 GPR32 beta-arrestin PathHunter luminescence, 90 min; zero percent set by DMSO-only wells; activation, % at 76.9 µM; hit rate 2.5% among 48,000; AID 1346428, 2018;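 active means activation of at least 60% and not above a set upper limit, about 1 call in 100 departs from these limits; inconclusive means activation of 40% to 60%, or above that upper limit; inactive means activation under 40%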; further: 0% is about no effect
Target sequence (O75388 whole entry, looked up): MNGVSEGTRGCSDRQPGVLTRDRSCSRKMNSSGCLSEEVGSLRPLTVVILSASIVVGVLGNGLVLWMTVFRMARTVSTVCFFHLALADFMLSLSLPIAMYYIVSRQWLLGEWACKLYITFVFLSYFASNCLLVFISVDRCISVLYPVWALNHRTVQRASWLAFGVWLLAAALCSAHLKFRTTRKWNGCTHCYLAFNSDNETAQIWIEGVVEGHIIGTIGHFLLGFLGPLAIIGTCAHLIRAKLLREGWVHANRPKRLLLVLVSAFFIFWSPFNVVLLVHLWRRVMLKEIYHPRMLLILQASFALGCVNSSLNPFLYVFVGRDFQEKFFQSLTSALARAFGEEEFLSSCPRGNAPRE
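Readings come from a cell-based beta-arrestin complementation format: CHO-K1 GPR32 stable cells (2,500/well) treated 90 min with compounds, then beta-Gal substrate added for 1 h before chemiluminescence imaging.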
HTT prom inh: Primary qHTS for Identification of Small Molecule Inhibitors of Huntingtin Promoter Activity | HEK293 HTT promoter firefly luciferase reporter, 24 h | Potency, µM (top dose mostly 57.5 µM), for inactives: at the top dose activity change, negative = inhibition, hits mostly inhibitors | hit rate 0.93% among 48,000; further: potency means the concentration at half of the fitted maximal effect; nearly all actives have a fitted effect of over 50% in size
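HEK293 luciferase promoter-reporter cells (2,500/well) plated 24 h, then compounds added at up to 57.5 uM final for 24 h at 37 °C. Firefly luminescence by Dual-Glo, normalized to vehicle (0%) and zero RLU (-100%).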
An asterisk follows results filed as active; [ ] = dose if it differs, or a comment. Shown are actives, neighbours in structure and some others; about 3.7% of the full set was active somewhere. Unless noted, the call rests on the fitted dose curve; in most records, active means well fitted curve in the direction sought with a large enough effect; inconclusive means small, poorly fitted or top-dose-only effect, or another doubt; inactive means no such curve, though single readings can be large; an effect the other way counts as inactive or inconclusive.

What do the screens show for `CCC(=O)Nc1ccc2nc(SCc3ccc(C)cc3)sc2c1`?
HTT-AS act: 3%; GPR32 ag: 86*; HTT prom inh: -4%

What do the screens show for `Cc1cc(Nc2cccc(C(F)(F)F)c2)ncn1`?
HTT-AS act: -11%; GPR32 ag: 5; HTT prom inh: -15%

Results for CC(C)c1ccc(NC(=O)N2CCN(c3ccc(Cl)c(Cl)c3)CC2)cc1 ?
HTT-AS act: -42%; GPR32 ag: -14; HTT prom inh: 32µM*

How did COc1ccc(C(=O)N2c3ccccc3C(C)(c3ccc(Cl)cc3)CC2(C)C)cc1 (stereo unspecified) do in these assays?
HTT-AS act: -43%; GPR32 ag: -31; HTT prom inh: inconclusive

Results for CCC1=C(c2ccc(C)cc2)S(=O)(=O)N=C1N1CCC(C(=O)NCCc2ccc(Cl)cc2)CC1 ?
HTT-AS act: -40%; GPR32 ag: -16; HTT prom inh: 20µM*

How did Cc1nc(-c2ccc(S(=O)(=O)Nc3ccc(C)c(N(C)C)c3)cc2)co1 do in these assays?
HTT-AS act: -47%; GPR32 ag: 44; HTT prom inh: inconclusive

How did Cc1ccc(-n2ncc3c(Nc4cccc(C(F)(F)F)c4)ncnc32)cc1C do in these assays?
HTT-AS act: 0%; GPR32 ag: 94*; HTT prom inh: inconclusive

Results for CCOc1ccccc1CNC(=O)Cn1nc(C)c2nn(-c3ccc(Cl)cc3)c(C)c2c1=O ?
HTT-AS act: -25%; GPR32 ag: -10; HTT prom inh: -25%

How did Cc1cccc(NC(=O)COC(=O)CCCC2=NS(=O)(=O)c3ccccc3N2)c1 do in these assays?
HTT-AS act: -7%; GPR32 ag: 13; HTT prom inh: -17%

What do the screens show for `Cc1ccc(NC(=O)N2CCN(c3ccc(Cl)c(Cl)c3)CC2)cc1`?
HTT-AS act: -31%; GPR32 ag: -3; HTT prom inh: inconclusive

How did O=C(Cc1csc2ccccc12)NCc1ccc(F)cc1 do in these assays?
HTT-AS act: inconclusive; GPR32 ag: -19; HTT prom inh: 54%

How did CCOc1cc(C(=O)Nc2ccc(NC(=O)c3cc4ccccc4o3)c(OC)c2)cc(OCC)c1OCC do in these assays?
HTT-AS act: -23%; GPR32 ag: 105*; HTT prom inh: -19%

Results for C[C@H]1[C@H](O)O[C@@H]2O[C@@]3(C)CC[C@@H]4[C@H](C)CC[C@@H]1[C@@]24OO3 ?
HTT-AS act: -38%; HTT prom inh: inconclusive

How did COc1ccc2nc(N(Cc3cccnc3)C(=O)c3ccc4c(c3)OCCO4)sc2c1 do in these assays?
HTT-AS act: 3%; GPR32 ag: -12; HTT prom inh: -4%

Results for CC(=O)c1ccc(N2CCN(c3ncnc4onc(C)c34)CC2)cc1 ?
HTT-AS act: -58%; GPR32 ag: 4; HTT prom inh: 4.5µM*

How did Cc1cccc(C)c1OCCn1c(C2CC(=O)N(Cc3ccc(F)cc3)C2)nc2ccccc21 (stereo unspecified) do in these assays?
HTT-AS act: -43%; GPR32 ag: 11; HTT prom inh: -37%

How did Cc1c(-c2cccc(NC(=O)Nc3ccc(Cl)cc3)c2)nc2ncccn12 do in these assays?
HTT-AS act: -5%; GPR32 ag: inconclusive; HTT prom inh: -18%

What do the screens show for `Oc1cccc(-c2nc(N3CCOCC3)c3oc4ncccc4c3n2)c1`?
HTT-AS act: -19%[116 µM]; HTT prom inh: inconclusive

Results for Cc1ccc(NCc2cccn2-c2nnc(N3CCCCCC3)s2)cc1 ?
HTT-AS act: -62%; GPR32 ag: -20; HTT prom inh: 7.9µM*

Results for CN1[C@H]2CC[C@H]1CC(OC(=O)c1c[nH]c3ccccc13)C2 (stereo partly specified) ?
HTT-AS act: -49%; HTT prom inh: -13%

Results for O=C(Nc1ccc(F)cc1)c1csc2c1CCCCC2 ?
HTT-AS act: -95%; GPR32 ag: -2; HTT prom inh: inconclusive

How did CCCCCCCCc1ccc(CCC(N)(CO)CO)cc1 do in these assays?
HTT-AS act: -16%; HTT prom inh: -11%

Results for CCc1cccc2c(CCO)c[nH]c12 ?
HTT-AS act: 8%; GPR32 ag: 25; HTT prom inh: 9%

What do the screens show for `CCc1ccc(NS(=O)(=O)c2ccc3[nH]cc(C(=O)NC4CCCC4)c(=O)c3c2)cc1`?
HTT-AS act: -29%; GPR32 ag: inconclusive; HTT prom inh: -17%

How did COc1ccc2oc(=O)cc(CN3CCN(C(=O)c4ccccc4)CC3)c2c1 do in these assays?
HTT-AS act: -10%; GPR32 ag: -8; HTT prom inh: -11%

What do the screens show for `O=C(Nc1ccc(F)cc1F)c1cc2c(=O)n3ccccc3nc2s1`?
HTT-AS act: 6%; GPR32 ag: 15; HTT prom inh: -6%

How did O=C(NCc1ccc(Cl)cc1Cl)c1cccc(N2CCCS2(=O)=O)c1 do in these assays?
HTT-AS act: -32%; GPR32 ag: 62*; HTT prom inh: inconclusive

What do the screens show for `CCc1ccc(CNCc2c(C(=O)O)n(Cc3cccc(F)c3)c3cc(OC)ccc23)cc1`?
HTT-AS act: -44%; GPR32 ag: 109*; HTT prom inh: inconclusive

What do the screens show for `CC(=O)N1CCCc2cc(S(=O)(=O)NCc3ccc(OC(C)C)cc3)ccc21`?
HTT-AS act: -20%; GPR32 ag: 9; HTT prom inh: inconclusive

How did COc1cccc(CNC(=O)C2CCN(C(=O)N3CCOc4ccc(Cl)cc43)CC2)c1OC do in these assays?
HTT-AS act: -25%; GPR32 ag: -4; HTT prom inh: inconclusive

What do the screens show for `O=[N+]([O-])c1ccc(Nc2ccccc2-c2ccccc2)c2nonc12`?
HTT-AS act: -49%; HTT prom inh: -16%

Results for Cc1ccc2ccc3cc(C(=O)Nc4ccc(C)c(F)c4)nc3c2[nH]1 ?
HTT-AS act: -9%; GPR32 ag: 60*; HTT prom inh: -17%

What do the screens show for `CCCCN1CCCc2cc(CN(CCCN3CCOCC3)C(=O)Nc3ccc(CC)cc3)ccc21`?
HTT-AS act: -30%; GPR32 ag: 14; HTT prom inh: 6%

How did CCN1C[C@H](C)n2c(c(O)c3c(=O)n(Cc4ccc(F)c(Cl)c4)nc(C(=O)NC)c32)C1=O do in these assays?
HTT-AS act: 18%; HTT prom inh: 0%

Results for COc1cc(Cl)c(NC(=O)CN(C)S(=O)(=O)c2ccc3c(c2)CCCC(=O)N3)c(OC)c1 ?
HTT-AS act: -29%; GPR32 ag: 67*; HTT prom inh: inconclusive

How did CCc1cccc(NC(=O)c2nnn(Cc3ccc(SC)cc3)c2N)c1 do in these assays?
HTT-AS act: -8%; GPR32 ag: 62*; HTT prom inh: 4%

Results for CN1C[C@H](C(=O)N[C@]2(C)O[C@@]3(O)[C@@H]4CCCN4C(=O)[C@H](Cc4ccccc4)N3C2=O)C[C@@H]2c3cccc4[nH]cc(c34)C[C@H]21 ?
HTT-AS act: -14%; GPR32 ag: -18; HTT prom inh: -4%

What do the screens show for `Cc1cccn2c(=O)c3cc(C(=O)NCc4ccccc4)c(=N)n(CCOCCO)c3nc12`?
HTT-AS act: -13%; GPR32 ag: 4; HTT prom inh: -2%

Screens: PubChem BioAssay, National Center for Advancing Translational Sciences (NCATS)
